Records with an inconclusive call do not appear. Calls of active or inactive are those of the source. Calls come from the whole dose curve; as a rule, active = well fitted cell-killing curve with a large enough effect; inconclusive = small, poorly fitted or top-dose-only effect, or effect the other way; inactive = no such curve, though single readings can be large or run the other way.
system: Tov-21-G; assay: Confirmatory qHTS for gynecologic anti-cancer compounds from libraries of approved drugs and bioactive compounds; conditions: gynecologic cancer cell panel viability, ATPlite luminescence, 48 h; series mostly up to 57.7 µM; note: nearly all actives have a fitted effect of over 55% in size
How it was run: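 1,000 cells/well; 16 h pre-incubation 37 C, 5% CO2; pin-transferred cpd in DMSO, 11 conc (1:3), 57.5 uM–0.977 nM; 48 h; ATPlite, 15 min RT; luminescence → IC50.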
Potency is the fitted concentration of half-maximal effect.

Structure (SMILES)	Potency
COc1cc2c(Oc3ccc(-c4cnc(Nc5ccc(F)cc5)n(C)c4=O)cc3F)ccnc2cc1OCCCN1CCOCC1	19.3 µM (active)
Cc1ccc(C(N)=O)cc1Nc1nccc(-c2cn(C(C)C)c3cnccc23)n1	9.68 µM (active)
CN(Cc1cnc2nc(N)nc(N)c2n1)c1ccc(C(=O)N[C@@H](CCC(=O)O)C(=O)O)cc1	inactive
COc1cc2c(cc1-c1c(C)noc1C)ncc1[nH]c(=O)n(C(C)c3ccccn3)c12 (stereo unspecified)	6.85 µM (active)
O=C(c1ccc(F)c(F)c1Nc1ccc(I)cc1F)N1CC(O)([C@@H]2CCCCN2)C1	9.68 µM (active)
COc1cc2nccc(Oc3ccc(NC(=O)Nc4cc(C)on4)c(Cl)c3)c2cc1OC	19.3 µM (active)
CNC(=O)c1nn(C)c2c1C(C)(C)Cc1cnc(Nc3ccc(N4CCN(C)CC4)cc3)nc1-2	0.122 µM (active)
Nc1ncn([C@@H]2O[C@H](CO)[C@@H](O)[C@H]2O)c(=O)n1	19.3 µM (active)
NCCOc1cc(C(=O)Nc2cc(OCCN)c3ccccc3n2)nc(C(=O)Nc2cc(OCCN)c3ccccc3n2)c1	24.3 µM (active)
NS(=O)(=O)c1ccc(Nc2nc(OCC3CCCCC3)c3[nH]cnc3n2)cc1	inactive
COc1cc2c(NC3CCN(C(C)C)CC3)nc(C3CCCCC3)nc2cc1OCCCN1CCCC1	10.9 µM (active)
COC(C(=O)N1Cc2[nH]nc(NC(=O)c3ccc(N4CCN(C)CC4)cc3)c2C1)c1ccccc1 (stereo unspecified)	1.37 µM (active)
CN(C)C/C=C/C(=O)Nc1cc2c(Nc3ccc(F)c(Cl)c3)ncnc2cc1OC1CCOC1 (stereo unspecified)	3.43 µM (active)
CC1(C)[C@@H](O)CC[C@]2(C)[C@H]3C(=O)C=C4[C@@H]5C[C@@](C)(C(=O)O)CC[C@]5(C)CC[C@@]4(C)[C@]3(C)CC[C@@H]12	inactive
CNc1nc(Nc2ccc(C(=O)N3CCOCC3)cc2OC)ncc1Cl	inactive
C1CCC(C(CC2CCCCN2)C2CCCCC2)CC1 (stereo unspecified)	12.2 µM (active)

Structure (SMILES)	Potency
COc1cccc2c1C(=O)c1c(O)c3c(c(O)c1C2=O)C[C@@](O)(C(=O)CO)C[C@@H]3O[C@H]1C[C@H](N)[C@H](O)[C@H](C)O1	2.43 µM (active)
CNC(=O)CN1CCC(Oc2cc3c(Nc4cccc(Cl)c4F)ncnc3cc2OC)CC1	7.69 µM (active)
CCc1cccc(CC)c1NC(=O)N1Cc2[nH]nc(NC(=O)c3ccc(N4CCN(C)CC4)cc3)c2C1	2.73 µM (active)
Cc1ccc(C(=O)Nc2ccc(CN3CCN(C)CC3)c(C(F)(F)F)c2)cc1C#Cc1cnc2[nH]ncc2c1	0.0273 µM (active)
Cc1nc(Nc2n[nH]c3c2CN(C(=O)NC(CN(C)C)c2ccccc2)C3(C)C)c2sccc2n1 (stereo unspecified)	2.43 µM (active)
Nc1ccc(C(=O)Nc2cccc(-c3nc(N4CCOCC4)c4oc5ncccc5c4n3)c2)cn1	6.11 µM (active)
CCC1C(=O)N(C)c2cnc(Nc3ccc(C(=O)NC4CCN(C)CC4)cc3OC)nc2N1C1CCCC1 (stereo unspecified)	1.93 µM (active)
COc1ccc(-c2cc3nccn3c(Nc3ncccc3C(N)=O)n2)cc1OC	4.85 µM (active)
OC[C@H]1O[C@@H](n2cnc3c(=S)nc[nH]c32)[C@H](O)[C@@H]1O	inactive
O=C(CCCCCCC(=O)Nc1ccccc1)NO	4.85 µM (active)
Fc1cc(-c2cccc3ncc(-c4cnn(C5CCNCC5)c4)nc23)cc(F)c1CN1CCOCC1	12.2 µM (active)
CC(=O)NCC(=O)N1C2CCC1c1cc(Nc3ncc(C(F)(F)F)c(NC4CCC4)n3)ccc12 (stereo unspecified)	3.06 µM (active)
Cc1csc(NC(=O)c2sc3nc4c(c(C(F)(F)F)c3c2N)CCC4)n1	1.93 µM (active)
CC(C)CC(=O)Nc1n[nH]c2c1CN(C(=O)C1CCN(C)CC1)C2(C)C	3.85 µM (active)
Cc1cc(CN2CCN(c3c(Br)cnc4nc(-c5ccc(N6CCN(C)CC6)cc5)[nH]c34)CC2)no1	24.3 µM (active)
